PubChem BioAssay

target: Torsin-1A (Homo sapiens) (UniProt O14656); experiment: torsin A mutant lysate binding on microarrays – cell lysate, small-molecule microarray, COS7 lysate, 635/667 nm fluorescence, primary screen (AID 1150); details: COS7 hTOR1A mutant lysate, 635 nm fluorescence, higher = more signal;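 further: score pools 667 nm emission and signal to noise measuring lysate protein binding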
Sequence (O14656 whole entry, looked up): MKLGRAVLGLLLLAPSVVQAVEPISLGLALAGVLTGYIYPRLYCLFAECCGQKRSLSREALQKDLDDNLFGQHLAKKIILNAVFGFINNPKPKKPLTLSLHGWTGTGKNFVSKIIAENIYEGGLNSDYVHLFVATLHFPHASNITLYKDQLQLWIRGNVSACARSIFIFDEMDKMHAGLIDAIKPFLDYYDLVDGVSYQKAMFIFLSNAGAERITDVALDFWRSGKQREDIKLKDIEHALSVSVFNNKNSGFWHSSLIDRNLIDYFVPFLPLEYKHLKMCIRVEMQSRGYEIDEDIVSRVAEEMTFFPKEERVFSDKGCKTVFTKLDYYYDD

**Q.** With `[N-]=[N+]=Nc1ccccc1C[C@@]1(C(=O)NCC(O)CO)N=C(c2ccc(OCCCO)cc2)O[C@@H]1c1ccccc1` (stereo partly specified) as the molecule, how does the composite z-score read?
**A.** 0.944

**Q.** How did the composite z-score turn out when `C=C(CCCC)/C(=C/C[C@H](OC(=O)c1ccncc1)c1cccc(OCCO)c1)c1cnc2ccccc2c1` was run?
**A.** 0.706

**Q.** For `COCCOC(=O)N1C(=O)[C@@]2(c3cc(C#Cc4ccc(OC)cc4)ccc31)[C@H](c1ccc(OCCO)cc1)N1[C@H](c3ccccc3)[C@H](c3ccccc3)OC(=O)[C@H]1[C@@H]2C(=O)NC[C@H](O)c1ccccc1`, which composite z-score is on record?
**A.** 0.603

**Q.** How did the composite z-score turn out when `CCOC(=O)C1=CC[C@@H](c2ccc(OC)cc2)N(S(=O)(=O)c2ccc(C)cc2)[C@H]1c1ccc(C)cc1` was run?
**A.** 0.308

**Q.** Which composite z-score does the source give for `COCCOC(=O)N1C(=O)[C@@]2(c3cc(C#CCCO)ccc31)[C@H](c1ccc(OCCO)cc1)N1[C@H](c3ccccc3)[C@H](c3ccccc3)OC(=O)[C@H]1[C@@H]2C(=O)N1CCCCCCC1` here?
**A.** 0.726

**Q.** How did the composite z-score turn out when `COC(=O)[C@@]1(Cc2ccc(F)cc2)[C@H]2c3cc(C(=O)N4CCCC4)n(Cc4cc(F)cc5c4OCOC5)c3C[C@H]2CN1C(=O)c1ccccc1` was run?
**A.** -0.212

**Q.** For `C=C(CCCC)/C(=C/C[C@H](OC(=O)c1ccncc1)c1ccc(OCCO)cc1)c1cnc2ccccc2c1`, which composite z-score is on record?
**A.** 0.667

**Q.** For `C=CCOC(=O)[C@@H]1[C@H]2C(=O)O[C@H](c3ccccc3)[C@H](c3ccccc3)N2[C@H](c2ccc(OCCOC(=O)[C@H]3C[C@H]4C(=O)N5CCC[C@H]5C(=O)N4[C@H]3c3cccc(OCCO)c3)cc2)[C@@]12C(=O)Nc1ccc(I)cc12`, which composite z-score is on record?
**A.** 0.618

**Q.** For `COc1ccc([Si](C)(C)[C@H]2[C@H](CC(=O)N3Cc4ccccc4C[C@H]3CO)O[C@@]3(C(=O)N(C)c4c(Br)cc(C)cc43)[C@@H]2C)cc1`, which composite z-score is on record?
**A.** 0.435

**Q.** For `CCCC[C@H]1OB(O)C[C@H]2C1=C(COc1ccccc1)C[C@H]1C(=O)C=CC(=O)[C@H]12`, which composite z-score is on record?
**A.** 0.274

**Q.** With `COCCOC(=O)N1C(=O)[C@@]2(c3cc(C#CCC(C(=O)OC)C(=O)OC)ccc31)[C@H](C(=O)Nc1nc3ccccc3s1)[C@H]1C(=O)O[C@H](c3ccccc3)[C@H](c3ccccc3)N1[C@@H]2c1ccc(O)cc1` as the molecule, how does the composite z-score read?
**A.** 0.0756

**Q.** `COC(=O)[C@@]1(Cc2ccc(OC)cc2)[C@H]2c3cc(C(=O)N4CCCC4)n(Cc4ccc(Cl)c(C(F)(F)F)c4)c3C[C@H]2CN1C(=O)c1ccccc1` was tested. Which composite z-score did it give?
**A.** 1.28

**Q.** With `Cc1ccc(F)cc1S(=O)(=O)N[C@H]1CCN(Cc2ccc(OC(C)C)cc2)C1` as the molecule, how does the composite z-score read?
**A.** -0.0115

**Q.** `COCCOC(=O)N1C(=O)[C@@]2(c3cc(C#CCNC(N)=O)ccc31)[C@H](C(=O)Nc1nc3ccccc3s1)[C@H]1C(=O)O[C@H](c3ccccc3)[C@H](c3ccccc3)N1[C@@H]2c1ccccc1OCCO` was tested. Which composite z-score did it give?
**A.** 0.0351

**Q.** How did the composite z-score turn out when `CCCCC(O)C1C=CC2C(=O)N(c3ccccc3)C(=O)C2N1Nc1ccc([N+](=O)[O-])cc1` (stereo unspecified) was run?
**A.** 0.482

**Q.** For `CCCN1C(=O)[C@@]2(c3ccc([N+](=O)[O-])cc3)CC(=O)N(CC34CC5CC(CC(C5)C3)C4)[C@@H]2c2ccc(CO)cc21`, which composite z-score is on record?
**A.** 0.019

**Q.** `O=C1C=C(c2ccccc2)C(=O)C2=C1CC([C@H]1Oc3ccccc3S(=O)(=O)N3CCC[C@@H]13)=CC2` was tested. Which composite z-score did it give?
**A.** -0.495

**Q.** How did the composite z-score turn out when `O=C1[C@H]2C=C(I)[C@H](C[C@@H]2OCCCCCCO)[C@@]12CO2` was run?
**A.** 0.541

**Q.** With `N#Cc1ccc(-c2cccc(=O)o2)cc1` as the molecule, how does the composite z-score read?
**A.** 0.0587

**Q.** `N#Cc1ccc(NN2C(C(O)C3CC=CCC3)C=CC3C(=O)N(c4ccccc4)C(=O)C32)cc1` (stereo unspecified) was tested. Which composite z-score did it give?
**A.** 0.202

**Q.** With `COC(=O)C(CC#Cc1ccc2c(c1)[C@]1(C(=O)N2)[C@H](c2ccc(OCCO)cc2)N2[C@H](c3ccccc3)[C@H](c3ccccc3)OC(=O)[C@H]2[C@@H]1C(=O)N1CCCCCCC1)C(=O)OC` as the molecule, how does the composite z-score read?
**A.** 1.9

**Q.** With `COCCOC(=O)N1C(=O)[C@@]2(c3ccccc31)[C@H](c1ccc(O)cc1)N1[C@H](c3ccccc3)[C@H](c3ccccc3)OC(=O)[C@H]1[C@@H]2C(=O)N1CCCCCCC1` as the molecule, how does the composite z-score read?
**A.** 2.13

**Q.** For `COc1ccc(C(O)C2C=CC3C(=O)N(c4ccccc4)C(=O)C3N2Nc2ccc([N+](=O)[O-])cc2)c2ccccc12` (stereo unspecified), which composite z-score is on record?
**A.** 0.163

**Q.** How did the composite z-score turn out when `O=C1c2ccccc2[C@@]2(Cc3ccccc3N(Cc3ccccc3)C2=O)[C@H](c2ccc(CO)cc2)N1Cc1ccccc1Cl` was run?
**A.** 0.454

**Q.** Which composite z-score does the source give for `O=C1[C@@H]2[C@@H](CC(COc3ccccc3)=C([C@H](O)CCc3ccccc3)[C@@H]2CO)C(=O)N1Cc1ccccc1` here?
**A.** 0.167

**Q.** With `COCCOC(=O)N1C(=O)[C@@]2(c3cc(C#CCC(C(=O)OC)C(=O)OC)ccc31)[C@H](C(N)=O)[C@H]1C(=O)O[C@H](c3ccccc3)[C@H](c3ccccc3)N1[C@@H]2c1ccc(O)cc1` as the molecule, how does the composite z-score read?
**A.** 0.919
